The record followed here is the supplement of paper PMC6555819.

The assay deals with VDR homodimer (NR concentration 270 nM). In words: PBM binding z-score (relative to random genomic background probes); higher = stronger binding; sequences stand for … in GC…GCGATTGACAGCGTAGAATGAAGG
The method, boiled down:
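Custom Agilent 4×180K protein-binding microarrays carried double-stranded probes, each with a 34-nt variable region. These regions held direct-repeat seeds, single-nucleotide variants, half-site ablations and random human genomic background sequences. Ligand-free nuclear receptor dimers were incubated on the arrays for 1 h, antibodies against each partner (one per run) detected binding, and scanned fluorescence was regression-normalized. Binding z-scores take the random background probes as reference.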
Consider ACTCGGAGGACAAAGGTCAGAGCAACGCCAGTGA, for which the PBM binding z-score was 1.14.

For the sequence GCTGCTAGGTCAACTGATTGTCAGCTAAAGCTCG, the PBM binding z-score was determined as 0.00113.

GCGACTGGGGCAAAGCAAGTTACCATAAGGTTGG: the PBM binding z-score is -0.341.

Consider AGAATGAGGTTAATAAGATCAGGGAATTGCGGTC, for which the PBM binding z-score was determined as 0.247.

Sequence ATCCCTAGGTAAAGATAGTTCAGTGAATGCAAAT had a PBM binding z-score of 0.524.

In turn, CTTCGGAGGACAGAAGGTCAGAGCTGTCCGCTTT gave a PBM binding z-score of -0.0466.

With CCAGACAGGTGTAAGGTAACTCAGTCTGGTACGC, the PBM binding z-score turned out to be 0.39.

For the sequence CAAACTAGGTCCAGGTCAAAGTCGGTTTGTGCCA, the PBM binding z-score was 2.49.

In the case of CCTAGTTGGTCGAGGTCACACACGCTATAGGTAC, the PBM binding z-score was 4.51.

For the sequence TCTTGTTGATCAGCAGGTTAAGAAAGCTGGCCAA, the PBM binding z-score was -0.748.

On to CGTCAAAGTTCAAGATAACGTAACAGAAAGCAGC, for which the PBM binding z-score was 3.57.

CAAACTAGGCCAAAGGTCAAAGTCGAGCCAACCA: the PBM binding z-score is 1.61.

The sequence TCTCGGAGGACACGAAAGGTCGGAGCTCGACATC registered a PBM binding z-score of 0.287.

Turning to CGTCCAAGGTCTGCAGGTCAGTGAAAGCGACGTG, the PBM binding z-score is -0.462.

As for CCAGACAGGTGGAAGGTAACTCAGTCTGGTACGC, the PBM binding z-score was -0.0329.

As for ACAGACAGGAGATGAAGGTAACTCAGGCTATCAT, the PBM binding z-score was 0.239.

For CCAGACAGGCGAAAGGTAACTCAGTCTGGTACGC, the PBM binding z-score was -0.57.

CGTCCAAGGTCAATGCTAGGTCAGTGTAAGCATT returned a PBM binding z-score of 3.52.
